Measurements: the supplement of paper PMC10849652
About 7,900 targets were measured; listed, in parts, are those with a hit and a random draw of the rest. About 0.6% of all pairs of compound and target were hits. Unmarked numbers belong to inactive results.

What was measured:
Assay in all cases: log2 fold change, soluble protein after heating vs DMSO (PISA); higher = thermal stabilisation; K562 cells, 10 uM, 30 min; active = over 0.2 and 3.5 SD of the protein, either way, in both replicates (recomputed)
[1] = biological target: ZEB2 (UniProt O60315)
ZEB2, sequence (O60315 whole entry, looked up): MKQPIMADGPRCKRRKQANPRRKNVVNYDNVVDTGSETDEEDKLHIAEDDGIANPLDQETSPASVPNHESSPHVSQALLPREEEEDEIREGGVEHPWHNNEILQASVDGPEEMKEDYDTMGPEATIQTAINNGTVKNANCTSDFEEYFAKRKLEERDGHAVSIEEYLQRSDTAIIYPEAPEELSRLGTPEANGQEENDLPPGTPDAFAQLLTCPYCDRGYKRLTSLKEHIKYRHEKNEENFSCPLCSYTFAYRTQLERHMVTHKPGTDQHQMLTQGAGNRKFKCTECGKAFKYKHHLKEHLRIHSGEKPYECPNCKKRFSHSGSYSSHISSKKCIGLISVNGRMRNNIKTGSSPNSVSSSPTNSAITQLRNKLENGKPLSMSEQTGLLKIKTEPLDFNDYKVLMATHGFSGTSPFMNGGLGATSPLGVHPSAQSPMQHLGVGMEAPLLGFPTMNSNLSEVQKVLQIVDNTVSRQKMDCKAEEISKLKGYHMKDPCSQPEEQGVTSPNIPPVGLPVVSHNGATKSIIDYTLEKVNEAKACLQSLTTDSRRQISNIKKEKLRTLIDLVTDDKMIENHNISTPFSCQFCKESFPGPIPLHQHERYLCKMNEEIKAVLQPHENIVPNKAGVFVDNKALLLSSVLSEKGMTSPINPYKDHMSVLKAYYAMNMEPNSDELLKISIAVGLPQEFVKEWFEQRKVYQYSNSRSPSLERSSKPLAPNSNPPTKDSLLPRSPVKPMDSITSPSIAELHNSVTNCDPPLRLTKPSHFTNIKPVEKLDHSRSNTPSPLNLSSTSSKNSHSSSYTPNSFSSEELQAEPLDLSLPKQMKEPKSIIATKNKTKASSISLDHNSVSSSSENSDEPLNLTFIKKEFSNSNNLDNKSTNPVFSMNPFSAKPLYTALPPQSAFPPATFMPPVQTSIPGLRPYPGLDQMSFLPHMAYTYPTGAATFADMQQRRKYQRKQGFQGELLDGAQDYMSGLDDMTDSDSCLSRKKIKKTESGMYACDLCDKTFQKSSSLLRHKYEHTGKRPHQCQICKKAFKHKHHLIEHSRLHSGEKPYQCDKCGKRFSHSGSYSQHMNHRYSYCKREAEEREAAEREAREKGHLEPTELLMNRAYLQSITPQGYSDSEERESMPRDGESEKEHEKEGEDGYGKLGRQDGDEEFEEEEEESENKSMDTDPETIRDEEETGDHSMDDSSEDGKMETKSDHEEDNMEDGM
In short: (§1)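 K562 cells (2×10^6 cells/mL) were treated with 10 μM compound for 30 min, and aliquots were heated for 3 min over 48°C-58°C. Pooled aliquots were extracted in PBS with 0.5% NP-40 at 4°C, and the supernatant after 21,000xg for 90 min was measured by TMTpro 16plex LC-MS/MS with channel sums equalised. Reported thermal stability, relative to control samples and from duplicates, is a log2 fold change.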

[2] = biological target: ZER1 (UniProt Q7Z7L7)
ZER1, sequence (Q7Z7L7 whole entry, looked up): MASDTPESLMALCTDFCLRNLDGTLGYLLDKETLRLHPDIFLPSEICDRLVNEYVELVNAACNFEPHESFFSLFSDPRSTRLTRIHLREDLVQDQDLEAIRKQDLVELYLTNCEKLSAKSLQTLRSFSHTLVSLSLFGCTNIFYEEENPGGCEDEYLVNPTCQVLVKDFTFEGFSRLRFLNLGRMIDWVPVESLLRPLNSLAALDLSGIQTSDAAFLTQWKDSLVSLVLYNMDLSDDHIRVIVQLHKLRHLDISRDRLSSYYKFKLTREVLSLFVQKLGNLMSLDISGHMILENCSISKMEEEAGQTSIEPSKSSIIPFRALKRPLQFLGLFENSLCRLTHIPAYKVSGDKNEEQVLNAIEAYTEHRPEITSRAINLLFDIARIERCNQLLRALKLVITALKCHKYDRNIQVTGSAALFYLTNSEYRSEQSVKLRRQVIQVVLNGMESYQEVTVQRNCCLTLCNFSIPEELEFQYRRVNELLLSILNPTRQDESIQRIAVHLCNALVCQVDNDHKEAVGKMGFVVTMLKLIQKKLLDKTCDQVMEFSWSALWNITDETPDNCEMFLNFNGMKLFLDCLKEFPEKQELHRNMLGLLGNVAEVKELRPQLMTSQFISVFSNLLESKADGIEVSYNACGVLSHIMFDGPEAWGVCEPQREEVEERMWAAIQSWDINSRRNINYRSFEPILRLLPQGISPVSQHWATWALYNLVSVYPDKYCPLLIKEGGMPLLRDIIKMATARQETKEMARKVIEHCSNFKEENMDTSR
In short: as §1

[3] = biological target: ZFAND5 (UniProt O76080)
ZFAND5, sequence (O76080 whole entry, looked up): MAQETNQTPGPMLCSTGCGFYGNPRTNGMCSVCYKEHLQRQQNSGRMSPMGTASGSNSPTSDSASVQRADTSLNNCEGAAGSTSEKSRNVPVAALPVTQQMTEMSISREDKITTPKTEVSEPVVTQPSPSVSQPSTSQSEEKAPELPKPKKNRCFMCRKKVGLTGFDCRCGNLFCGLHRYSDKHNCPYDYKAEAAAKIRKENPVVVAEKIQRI
In short: as §1

[4] = biological target: ZFAND6 (UniProt Q6FIF0)
ZFAND6, sequence (Q6FIF0 whole entry, looked up): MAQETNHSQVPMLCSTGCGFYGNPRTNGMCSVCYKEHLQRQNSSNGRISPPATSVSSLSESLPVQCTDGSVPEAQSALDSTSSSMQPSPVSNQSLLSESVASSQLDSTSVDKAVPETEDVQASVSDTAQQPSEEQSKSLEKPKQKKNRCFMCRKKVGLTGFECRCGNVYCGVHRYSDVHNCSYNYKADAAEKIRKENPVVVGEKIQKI
In short: as §1

[5] = biological target: ZFP91 (UniProt Q96JP5)
ZFP91, sequence (Q96JP5 whole entry, looked up): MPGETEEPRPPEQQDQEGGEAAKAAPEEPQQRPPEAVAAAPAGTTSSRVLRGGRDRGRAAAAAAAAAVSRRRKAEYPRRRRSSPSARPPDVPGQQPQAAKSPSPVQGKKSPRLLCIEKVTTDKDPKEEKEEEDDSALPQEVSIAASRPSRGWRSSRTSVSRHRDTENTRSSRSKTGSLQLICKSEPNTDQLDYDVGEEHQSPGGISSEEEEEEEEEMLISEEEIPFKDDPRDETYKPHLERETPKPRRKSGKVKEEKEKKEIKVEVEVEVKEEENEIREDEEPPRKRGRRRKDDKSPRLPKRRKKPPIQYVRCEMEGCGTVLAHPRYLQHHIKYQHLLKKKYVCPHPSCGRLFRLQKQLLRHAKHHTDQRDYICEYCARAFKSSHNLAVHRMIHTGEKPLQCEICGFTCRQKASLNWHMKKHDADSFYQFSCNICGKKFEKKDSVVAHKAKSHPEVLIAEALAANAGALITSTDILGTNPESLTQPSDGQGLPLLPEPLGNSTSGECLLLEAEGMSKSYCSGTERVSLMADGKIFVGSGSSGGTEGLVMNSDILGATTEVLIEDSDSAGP
In short: as §1

[6] = biological target: ZFPL1 (UniProt O95159)
In short: as §1

[7] = biological target: ZMAT2 (UniProt Q96NC0)
ZMAT2, sequence (Q96NC0 whole entry, looked up): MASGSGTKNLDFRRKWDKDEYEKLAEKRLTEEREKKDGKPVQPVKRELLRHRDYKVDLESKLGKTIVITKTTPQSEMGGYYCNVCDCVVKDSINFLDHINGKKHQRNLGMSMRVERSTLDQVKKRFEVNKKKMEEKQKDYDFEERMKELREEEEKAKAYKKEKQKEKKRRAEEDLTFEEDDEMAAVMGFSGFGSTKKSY
In short: as §1

[8] = biological target: ZMYM1 (UniProt Q5SVZ6)
ZMYM1, sequence (Q5SVZ6 whole entry, looked up): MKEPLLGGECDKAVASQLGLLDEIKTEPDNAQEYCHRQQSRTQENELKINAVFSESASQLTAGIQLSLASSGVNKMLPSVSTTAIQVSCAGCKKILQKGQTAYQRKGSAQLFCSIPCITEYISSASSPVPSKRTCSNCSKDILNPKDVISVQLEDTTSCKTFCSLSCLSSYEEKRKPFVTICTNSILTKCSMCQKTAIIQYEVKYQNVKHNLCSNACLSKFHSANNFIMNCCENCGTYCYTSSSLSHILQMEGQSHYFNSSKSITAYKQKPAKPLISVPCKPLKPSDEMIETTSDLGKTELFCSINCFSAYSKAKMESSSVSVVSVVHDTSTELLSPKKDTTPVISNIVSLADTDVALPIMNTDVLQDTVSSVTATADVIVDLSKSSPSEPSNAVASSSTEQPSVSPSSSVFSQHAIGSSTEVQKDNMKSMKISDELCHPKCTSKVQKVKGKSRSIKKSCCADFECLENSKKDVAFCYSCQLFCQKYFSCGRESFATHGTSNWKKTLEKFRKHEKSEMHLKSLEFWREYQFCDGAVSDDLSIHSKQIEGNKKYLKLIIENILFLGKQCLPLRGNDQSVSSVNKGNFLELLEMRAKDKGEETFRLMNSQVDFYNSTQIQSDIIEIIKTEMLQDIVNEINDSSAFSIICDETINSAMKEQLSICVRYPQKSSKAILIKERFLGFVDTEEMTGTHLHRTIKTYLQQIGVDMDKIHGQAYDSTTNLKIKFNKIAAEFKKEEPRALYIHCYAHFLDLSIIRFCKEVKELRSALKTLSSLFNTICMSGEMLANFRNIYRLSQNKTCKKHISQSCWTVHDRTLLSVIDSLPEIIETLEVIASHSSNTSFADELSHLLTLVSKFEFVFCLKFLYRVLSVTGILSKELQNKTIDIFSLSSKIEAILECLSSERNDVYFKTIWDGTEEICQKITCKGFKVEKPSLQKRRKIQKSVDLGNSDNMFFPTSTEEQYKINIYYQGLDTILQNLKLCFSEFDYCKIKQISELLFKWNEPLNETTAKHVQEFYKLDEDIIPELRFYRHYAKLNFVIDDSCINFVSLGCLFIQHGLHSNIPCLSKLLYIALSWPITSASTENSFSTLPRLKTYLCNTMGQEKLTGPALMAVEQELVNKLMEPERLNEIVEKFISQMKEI
In short: as §1

[9] = biological target: ZMYM3 (UniProt Q14202)
In short: as §1

[10] = biological target: ZNF143 (UniProt P52747)
ZNF143, sequence (P52747 whole entry, looked up): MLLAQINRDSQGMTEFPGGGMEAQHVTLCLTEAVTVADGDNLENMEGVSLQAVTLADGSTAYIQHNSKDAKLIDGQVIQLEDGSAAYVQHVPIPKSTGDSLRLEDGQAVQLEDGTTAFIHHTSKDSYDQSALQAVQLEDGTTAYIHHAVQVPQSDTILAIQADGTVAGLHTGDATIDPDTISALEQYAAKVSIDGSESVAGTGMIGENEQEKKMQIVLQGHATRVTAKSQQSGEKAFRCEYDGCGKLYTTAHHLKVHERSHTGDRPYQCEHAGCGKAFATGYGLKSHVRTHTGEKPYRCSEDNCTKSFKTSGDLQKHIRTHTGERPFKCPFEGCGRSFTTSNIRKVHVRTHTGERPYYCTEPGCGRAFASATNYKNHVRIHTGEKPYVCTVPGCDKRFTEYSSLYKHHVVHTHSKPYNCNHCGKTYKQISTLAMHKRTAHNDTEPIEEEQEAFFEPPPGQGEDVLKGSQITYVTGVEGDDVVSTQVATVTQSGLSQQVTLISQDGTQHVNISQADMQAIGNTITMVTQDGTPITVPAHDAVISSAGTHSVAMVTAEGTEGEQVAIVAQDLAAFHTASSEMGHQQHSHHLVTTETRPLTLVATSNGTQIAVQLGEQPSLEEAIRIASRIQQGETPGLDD
In short: as §1

Row | SMILES | log2 fold change [1] | log2 fold change [2] | log2 fold change [3] | log2 fold change [4] | log2 fold change [5] | log2 fold change [6] | log2 fold change [7] | log2 fold change [8] | log2 fold change [9] | log2 fold change [10]
1 | C=CC(=O)N1CCC[C@@H](n2nc(-c3ccc(Oc4ccccc4)cc3)c3c(N)ncnc32)C1 [ibrutinib] | 0.029 | 0.001 | 0.03 | 0.006 | 0 | 0.087 | 0.025 | 0.066 | 0.03 | 0.01
2 | CC(C)(O)CC(=O)NCCn1ccc2ncnc(Nc3ccc(Oc4cccc(C(F)(F)F)c4)c(Cl)c3)c21 | 0.034 | -0.104 | -0.019 | 0.015 | 0.065 | 0.04 | -0.016 | -0.01 | 0.084 | 0.028
3 | Oc1cc(-c2nc(-c3ccccc3)[nH]c2-c2ccncc2)ccc1Cl | -0.053 | 0.012 | -0.024 | -0.006 | -0.06 | -0.119 | -0.042 | -0.101 | -0.033 | 0.093
4 | CCN(CC)Cc1ccc2cc(COC(=O)Nc3ccc(C(=O)NO)cc3)ccc2c1 [givinostat] | 0.193 | 0.117 | -0.016 | 0.017 | 0.009 | -0.09 | -0.008 | 0.12 | 0.002 | -0.022
5 | Cc1ccc(NC(=O)c2cccc(N(C)C)c2)cc1NC(=O)c1ccc(O)cc1 | 0.071 | -0.059 | 0.034 | 0.026 | 0.036 | 0.094 | 0 | 0.051 | 0.056 | 0.023
6 | CCN(CCCOc1ccc2c(Nc3cc(CC(=O)Nc4cccc(F)c4)[nH]n3)ncnc2c1)CCOP(=O)(O)O [barasertib] | 0.117 | 0.034 | -0.013 | 0.04 | -0.105 | -0.032 | -0.047 | 0.022 | -0.076 | 0.01
7 | CS(=O)(=O)CCNCc1ccc(-c2ccc3ncnc(Nc4ccc(OCc5cccc(F)c5)c(Cl)c4)c3c2)o1 [lapatinib] | 0.019 | -0.057 | 0.038 | -0.106 | 0.173 | -0.035 | 0.016 | 0.082 | 0.007 | -0.011
8 | CC[C@H](C)n1cc(C)c2c(C(=O)NCc3c(C)cc(C)[nH]c3=O)cc(-c3ccc(N4CCNCC4)nc3)cc21 | 0.173 | 0.064 | -0.045 | -0.05 | 0.04 | -0.013 | -0.073 | -0.016 | 0.055 | 0.068
9 | CNc1nc(-c2ccc3c(N)n[nH]c3c2)cc(N2C[C@@H](C(=O)NC3CCCCC3)CC[C@H]2C)n1 | -0.09 | -0.245 | -0.072 | -0.017 | -0.007 | -0.031 | -0.058 | -0.021 | -0.004 | -0.118
10 | CN(C)CC(=O)Nc1ccc2[nH]c(=O)c3ccccc3c2c1 | -0.124 | -0.099 | -0.119 | -0.052 | -0.074 | 0 | -0.018 | -0.046 | -0.067 | -0.025
11 | NC(=O)Nc1cc(-c2cccc(F)c2)sc1C(=O)N[C@H]1CCCNC1 | 0.003 | -0.046 | -0.041 | 0.12 | -0.044 | -0.04 | 0.282 (active) | -0.108 | -0.042 | 0.07
12 | Cn1cncc1[C@@](N)(c1ccc(Cl)cc1)c1ccc2c(c1)c(-c1cccc(Cl)c1)cc(=O)n2C [tipifarnib] | 0.045 | 0.111 | 0.031 | -0.09 | 0.149 | 0.008 | -0.058 | 0.01 | 0.027 | 0.037
13 | COC(=O)N[C@@H](C)CNc1nccc(-c2cn(C(C)C)nc2-c2cc(Cl)cc(NS(C)(=O)=O)c2F)n1 [encorafenib] |  | 0.01 | -0.047 | -0.019 | 0.038 | -0.026 | 0.106 | 0.082 | -0.032 | 0.014
14 | Cc1ccc2c(=O)c3ccccc3n(CCCN)c2c1C | -0.476 (active) | -0.017 | -0.095 | 0 | -0.432 (active) | 0.079 | -0.04 | 0.024 | -0.058 | -0.043
15 | NC(=O)c1cnc(N[C@@H]2CCCC[C@@H]2N)nc1Nc1cccc(-n2nccn2)c1 |  | -0.001 | 0.084 | 0.089 | -0.001 | 0.054 | 0.079 | -0.123 | 0.11 | -0.106
16 | Cc1nc(Nc2n[nH]c3c2CN(C(=O)N[C@H](CN(C)C)c2ccccc2)C3(C)C)c2sccc2n1 | -0.149 | -0.141 | 0.038 | 0.028 | -0.059 | -0.034 | 0.07 | -0.063 | -0.01 | -0.047
17 | CC1=C(C(=O)Nc2cc3cn[nH]c3cc2F)C(c2ccc(C(F)(F)F)cc2)CC(=O)N1 (stereo not given) | -0.076 | -0.112 | 0.058 | -0.013 | 0.058 | 0.041 | 0.026 | 0.088 | 0.062 | 0.033
18 | c1cc(OCCN2CCCCC2)cc(-c2n[nH]c3ccc(-c4nnc[nH]4)cc23)c1 |  | 0.023 | -0.063 | -0.006 | -0.161 | 0.008 | 0.035 | -0.229 | 0.029 | -0.06
19 | CC(=O)c1cnc2ccc(-c3cc(Cl)c(O)c(Cl)c3)nc2c1N[C@H]1CC[C@H](CN(C)C)CC1 |  | 0.009 | -0.025 | 0.041 | 0.018 | 0.023 | -0.001 | 0.055 | -0.004 | -0.044
20 | CO[C@H]1C[C@@H]2CC[C@@H](C)[C@@](O)(O2)C(=O)C(=O)N2CCCC[C@H]2C(=O)O[C@H]([C@H](C)C[C@@H]2CC[C@H](n3cnnn3)[C@H](OC)C2)CC(=O)[C@H](C)/C=C(\C)[C@@H](O)[C@@H](OC)C(=O)[C@H](C)C[C@H](C)/C=C/C=C/C=C/1C [zotarolimus] |  | -0.035 | -0.012 | -0.045 | -0.028 | 0.006 | -0.034 | -0.05 | 0.093 | 0.067
